Laboratory results taken from PubChem BioAssay AID1745849 (National Center for Advancing Translational Sciences (NCATS), 2022).
About 320 (15%) of roughly 2,100 compounds were called active. Not shown: some 52% with an inconclusive outcome. This is one part of the list. Unmarked numbers belong to inactive results. Calls follow the shape of the dose curve; as a rule, active = well fitted cell-killing curve with a large enough effect; inconclusive = small, poorly fitted or top-dose-only effect, or effect the other way; inactive = flat fitted curve, though single readings scatter.

Experiment: Viability Counterscreen for CMV-Luciferase Assay of Inhibitors of ATXN expression; also: nearly all actives have a fitted effect of over 55% in size
Conditions: HEK-293 CMV-luciferase cells viability, protease fluorescence, 24 h; activity change, negative = cytotoxicity: at the top concentration
How it was run: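 Compounds are tested in a dilution series on HEK-293 cells carrying the CMV-driven luciferase. After a 24 hr incubation, a protease substrate (25 uM final, 30 min) gives the viability fluorescence, and SteadyGlo gives the reporter luminescence.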
% is scaled to controls: 0 for no effect and ±100 for the full control effect; potency is read from the fitted curve at half-maximal effect.

Row | SMILES | activity change, negative = cytotoxicity | Potency
1 | CCN(CC)CCNC1=NCCn2c1cc1cc(OC)ccc12 | -15.7% | –
2 | O=C1CCCC(O)=C1C=NCc1ccccc1 | 6.84% | –
3 | Nn1cnnc1N/N=C/c1cc(Br)cc(Br)c1O | 9.75% | –
4 | O=C(N/N=C(\c1ccccc1)c1ccccn1)c1ccccc1Cl | – | 7.94 µM (active)
5 | O=C(Nc1nc(-c2ccccn2)cs1)Nc1ccc(F)cc1F | – | 11.2 µM (active)
6 | CN(c1ccccc1)S(=O)(=O)c1ccc(C(=O)Nc2nnc(-c3ccc(F)cc3)o2)cc1 | – | 14.1 µM (active)
7 | O=c1c2c(nc3c(-c4cccc(Br)c4)c[nH]n13)CCCC2 | – | 10 µM (active)
8 | O=[N+]([O-])c1ccccc1S(=O)(=O)Nc1cccc2cccnc12 | – | 11.2 µM (active)
9 | O=C1/C(=C\c2cc(Cl)c(O)c(Cl)c2)SC(=S)N1Cc1ccccc1 | 27.6% [at 57.5 µM] | –
10 | COc1ccc(CCCNC(=O)C2Cc3c(-c4cccc(NC(C)=O)c4)ccnc3O2)cc1 (stereo not given) | -5.64% | –
11 | COCCCn1c(-c2ccc(S(=O)(=O)N3CCOCC3)cc2)csc1=Nc1ccccc1 | 2.74% | –
12 | CCOc1ccccc1C(=O)Nc1ccc2nc(N3CCN(c4ncccn4)CC3)cc(C)c2c1 | 27.6% [at 57.5 µM] | –
13 | Cc1cc(C)n(CC(O)Cn2c3ccc(Cl)cc3c3cc(Cl)ccc32)c(=O)n1 (stereo not given) | -19.8% | –
14 | Cc1nc(N=C(N)N)nc2c(C)cccc12 | – | 8.91 µM (active)
15 | O=C(N/N=C/c1ccccc1O)c1cccc(C(F)(F)F)c1 | -7.41% | –
16 | Cc1cccc(N2CCN(S(=O)(=O)c3ccc4c(c3)C(C)(C)C(=O)N4C)CC2)c1C | 6.54% [at 57.5 µM] | –
17 | Cc1ccc(-n2cccn2)c(CN2CCCC(C(=O)c3ccc4c(c3)OCO4)C2)c1 (stereo not given) | -23.7% [at 57.5 µM] | –
18 | Cc1nc2ccc(NC(=O)c3ccc(S(=O)(=O)N(C)c4ccccc4)cc3)cc2s1 | -14% | –
19 | Cc1csc2ncnc(NC3CCN(Cc4ccccc4)CC3)c12 | -5.28% [at 57.5 µM] | –
20 | Cc1ccc(-c2cc(C(=O)NCCCN3CCOCC3)no2)cc1 | -0.121% [at 57.5 µM] | –
21 | COc1cc(Br)cc(/C=N/NC(=O)Cc2ccc(C(F)(F)F)cc2[N+](=O)[O-])c1O | -26.5% [at 57.5 µM] | –
22 | COc1cc(OC)cc(-c2cc3nc(C)c(CCC(=O)O)c(C)n3n2)c1 | -23.2% [at 57.5 µM] | –
23 | CN(C)c1cc[n+](CC(=O)c2ccc(-c3ccccc3)cc2)cc1 | -28.5% | –
24 | CCN(CC)c1ccc(/C=C/c2cccc[n+]2C)c(OC)c1 | – | 14.1 µM (active)

Row | SMILES | activity change, negative = cytotoxicity | Potency
25 | Cn1c(/C=C/c2ccc(Cl)cc2Cl)c([N+](=O)[O-])c(=O)n(C)c1=O | – | 10 µM (active)
26 | O=C(Nc1ccc(Cc2ccncc2)cc1)c1ccc(S(=O)(=O)N2CCCC2)cc1 | -23.7% [at 57.5 µM] | –
27 | CCCC(=O)N1CCCC(c2cc(C(=O)Nc3ccccc3)no2)C1 (stereo not given) | -9.15% [at 57.5 µM] | –
28 | Cc1sc2nc(CN3CCCC3)nc(N3CCC(C(N)=O)CC3)c2c1C | -6.87% [at 57.5 µM] | –
29 | COc1ccc(N(CC(=O)N2CCN(c3ccc(Cl)cc3)CC2)S(=O)(=O)c2c(C)n[nH]c2C)cc1 | 1.04% | –
30 | CCCCn1c(SCC(=O)Nc2cc(C(F)(F)F)cc(C(F)(F)F)c2)nnc1C(CC)N(C)C (stereo not given) | -18.5% | –
31 | FC(F)(F)c1ccc(N2CCN(c3cc(-c4ccccc4)nc4ncnn34)CC2)nc1 | -18.5% | –
32 | Cc1cc(C)c(C)c(OC(=O)c2sc(Cl)nc2C)c1 | – | 20 µM (active)
33 | CC(C)(C)c1ccc(C(=O)N2CCCCCC2=O)cc1 | -17.4% [at 57.5 µM] | –
34 | O=C(Nc1ccc(N2CCN(C(=O)c3ccco3)CC2)c(Cl)c1)c1cccs1 | – | 28.2 µM (active)
35 | Cc1ccc2c(c1)-c1c(cnn1CC(=O)N1CCCN(Cc3ccccc3F)C1)CO2 | -15% | –
36 | COc1cccc(NC(=O)CSc2nc3ncc(Br)cc3[nH]2)c1 | 5.16% | –
37 | COc1cccc(CN(C)C(=O)c2ccc(OCC(=O)Nc3cccc(C(F)(F)F)c3)c(OC)c2)c1 | – | 17.8 µM (active)
38 | O=C(Nc1ccc(Br)cc1)c1cccc(OC(=S)N2CCOCC2)c1 | 12.8% | –
39 | CO[C@@]12[C@@H]3N[C@@H]3CN1C1=C(C(=O)C(N)=C(C)C1=O)[C@@H]2COC(N)=O | 22.6% | –
40 | Cc1cc(C)c2c(CC(=O)Nc3ccc(Cl)cn3)coc2c1 | -3.79% | –
41 | COc1cc(CNCc2ccncc2)cc(Br)c1OCc1ccccc1F | -8.06% | –
42 | COc1cccc(NC(=O)/C=C/c2ccc(S(=O)(=O)N3CCOCC3)cc2)c1 | -4.39% [at 57.5 µM] | –
43 | O=C(NCC1CC1)c1ccc2c(c1)S(=O)(=O)c1cc(Cl)ccc1C2=O | -10.1% | –
44 | O=C1C=C(NCCc2cc(Br)c(O)c(Br)c2)C(=O)c2ncccc21 | – | 8.91 µM (active)
45 | O=C1C=CCC(/C=C/c2ccccc2)O1 (stereo not given) | – | 31.6 µM (active)
46 | CCN(CC)c1ccc(C(=O)N/N=C/c2ccccc2OC(F)F)cc1 | -26.8% | –
47 | COc1ccc(C(=O)NNC(=S)NC(=O)C(C)(C)C)cc1 | – | 25.1 µM (active)
48 | c1cnc2c(c1)ccc1cccnc12 | – | 5.01 µM (active)

Row | SMILES | activity change, negative = cytotoxicity | Potency
49 | Cc1cc(=O)oc2c1c(C)nn2-c1cccc(Cl)c1 | 0.11% | –
50 | Cc1ccc(/C=C2\SC(=S)N(CCCC(=O)NC3CCCC3)C2=O)cc1 | -8.21% [at 57.5 µM] | –
51 | CC[n+]1c(C=C2C=C(C)OC(C)=C2)sc2ccccc21 | – | 14.1 µM (active)
52 | CCOC(=O)c1cnc(-n2nc(C)cc2C)nc1NNc1cc(C)nc(-c2ccccc2)n1 | – | 8.91 µM (active)
53 | Cc1ccc(C(=O)NNC(=O)CCCN2C(=O)/C(=C/c3ccccc3Cl)SC2=S)cc1 | -26.5% [at 57.5 µM] | –
54 | CC1=CC(C)(C)N2C(=O)C3(SCC(=O)N3c3ccc(F)cc3)c3cc(C)cc1c32 (stereo not given) | -24% | –
55 | Cc1ccccc1N1CCN(Cc2c[nH]c3ccccc23)CC1 | -24.1% [at 57.5 µM] | –
56 | Cc1nc2ncnn2c(N2CCN(c3cccc(C(F)(F)F)c3)CC2)c1C | 5.69% | –
57 | Cc1nn(-c2ccccn2)c2c1C(=O)CC(C)(C)C2N=[N+]=[N-] (stereo not given) | 2.56% | –
58 | Cc1ccccc1C(=O)N/N=C/c1ccc([N+](=O)[O-])s1 | – | 22.4 µM (active)
59 | CCc1noc(C)c1C(=O)N1CCSC1=Nc1cccc(Cl)c1C | -14.3% [at 57.5 µM] | –
60 | COc1ccc(Cc2nnc(N/N=C/c3ccccc3O)[nH]c2=O)cc1OC | – | 5.62 µM (active)
61 | CC(=O)c1ccc(C(=O)Nc2nnc(-c3ccc(Cl)cc3)o2)cc1 | -18.4% | –
62 | CN(C)S(=O)(=O)c1cccc(N2C(=O)CC3(CCCCC3)CC2=O)c1 | -2.8% | –
63 | CC(C)=C1SC(N2CCN(c3ccc(C)c(Cl)c3)CC2)=NC1=O | -9.92% | –
64 | CCN(Cc1ccccc1)S(=O)(=O)c1ccc(C(=O)Nc2nnc(C3CC3)o2)cc1 | -9.39% | –
65 | Cc1cccc(/C=N/NC(=O)c2c(-c3ccccc3)noc2C)c1O | -27.5% | –
66 | OCCN1CCN(Cc2cc(Cl)c3cccnc3c2O)CC1 | -25.4% [at 57.5 µM] | –
67 | CC1CCN(Cc2c(C(=O)N/N=C/c3cc(Cl)ccc3O)nnn2-c2nonc2N)CC1 | -22.8% | –
68 | N#Cc1c(Oc2ccc3ccccc3c2)sc(C(=O)c2ccccc2)c1N | -22.7% [at 57.5 µM] | –
69 | COc1ccc(C)cc1Nc1nc(C)nc2sc(C)cc12 | -16.3% | –
70 | O=C(CP(=O)(c1ccccc1)c1ccccc1)N/N=C/c1cc(Br)cc(Br)c1O | 4.95% | –
71 | CC(Nc1ccccc1CO)C(=O)Nc1cccc(Cl)c1Cl (stereo not given) | -16.1% [at 57.5 µM] | –
72 | CN(C)C(=O)c1cccc(-c2cnc3c(NC=O)cc(-c4ccc(F)cc4)cn23)c1 | -18.1% | –

Row | SMILES | activity change, negative = cytotoxicity | Potency
73 | O=c1oc2ccccc2c(O)c1Cc1cc(Cl)c2cccnc2c1O | 15.7% [at 57.5 µM] | –
74 | CCn1c2ccccc2c2cc(NC(=O)COC(=O)Cc3cn4ccsc4n3)ccc21 | 1.78% | –
75 | Cn1c(CO)c(-c2ccccc2)c2cc([N+](=O)[O-])ccc21 | 3.4% | –
76 | CC1CCCCN1S(=O)(=O)c1ccc(C(=O)Nc2nnc(-c3ccccc3Cl)o2)cc1 (stereo not given) | -13.6% | –
77 | Cc1cc(Nc2cccc([N+](=O)[O-])c2)n2c(nc3ccccc32)c1C#N | – | 3.55 µM (active)
78 | Cc1cc(N2CCN(C)CC2)ccc1NC(=O)c1ccc(-c2ccc(Cl)cc2)o1 | -20.4% [at 57.5 µM] | –
79 | O=C(Nc1ccc(N2CCN(C(=O)c3ccco3)CC2)c(Cl)c1)c1c(F)c(F)c(F)c(F)c1F | -27.5% [at 57.5 µM] | –
80 | CC1(C)Cc2ccccc2C2=NNC(=O)C2=N1 | – | 25.1 µM (active)
81 | O=C(NN=Cc1ccc(O)cc1O)c1ccccc1NS(=O)(=O)c1cccs1 | -18.8% | –
82 | Cc1ccc(C)n1-c1ccc(C(=O)N2CCC(C(N)=O)CC2)cc1 | -20.6% | –
83 | CCC(C)(C)c1ccc(Oc2ccc(N)cc2)cc1 | 26.6% [at 57.5 µM] | –
84 | CN(C)CCCN(C(=O)CCc1ccccc1)c1nc2ccc(Br)cc2s1 | – | 22.4 µM (active)
85 | CC(C)(C)OC(=O)CNC(=O)c1[nH]cnc1C(=O)Nc1ccc(CNC(=O)OC(C)(C)C)cc1 | -25.6% [at 57.5 µM] | –
86 | O=C(CSC1=NNC(c2ccccn2)S1)Nc1ccc(C(F)(F)F)cc1 (stereo not given) | – | 14.1 µM (active)
87 | Cc1ccc(C)c(/C=C/C(=O)c2ccccc(=O)c2O)c1 | – | 20 µM (active)
88 | CCc1cc(-c2nnn(CCC3COCCO3)c2CC)ccc1-c1cn(CCc2c[nH]c3ccccc23)nn1 (stereo not given) | -21% [at 57.5 µM] | –
89 | Cc1cc(C)c(C(=O)N2CCCC(N3CCN(c4cccc(C(F)(F)F)c4)CC3)C2)o1 (stereo not given) | -20.6% | –
90 | Cc1ccc2c(Cl)cc(Cl)c(OCC(=O)Nc3cc(S(=O)(=O)N(C)C)ccc3C)c2n1 | -8.55% | –
91 | CCN1CCN(c2ccc(Cl)cc2NC(=O)c2ccc(-n3nc(C)cc3C)cc2)CC1 | -12.5% [at 57.5 µM] | –
92 | COc1ccc2nc(C)c3c(c2c1)OC(C(C)(Cl)Br)C3 (stereo not given) | -24.3% | –
93 | COc1ccc(O)c(/C=N/NC(=O)c2ccc(N3CCCC3=O)cc2)c1 | -7.9% [at 57.5 µM] | –
94 | Cc1nc(Oc2ccc(S(=O)(=O)N3CCOCC3)cc2Cl)c2c3c(sc2n1)CCCC3 | -19.1% | –
95 | O=C(CN1C(=O)c2ccccc2S1(=O)=O)c1ccc(Cl)cc1Cl | 6.64% [at 57.5 µM] | –
